PubChem BioAssay AID1259418 (Broad Institute, 2018)
The whole screen tested about 3,400 compounds, of which about 840 (25%) were called active. About 11% were inconclusive and are not listed.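 How the source made its calls: active means fitted half-maximal concentration of signal decrease at or below twice the sample's top tested concentration; inconclusive means flat curve between -70 and -30 percent, or poor fit; inactive means flat within 30 percent, signal rise, or potency above limit.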 Not all results are given here. Entries with a potency or affinity are not part of this list.

assay: T. gondii growth inhibition with IFN-gamma, dose response, cell-based, ME49Luc, HeLa, luciferase, 72 h (AID 1259418); details: T. gondii ME49Luc in IFN-y HeLa, stronger effect = lower value, -100% = high-dose IFN-γ control wells; at 19.5 µM unless noted

Row | Compound | max activity
1 | Cc1ccc(NC(=O)N2CCc3nc(-c4ccccc4)sc3C2)cc1C | -7.49% [at 2.6 µM] (inactive)
2 | Cc1cccc(-c2nc(Cn3nnc(-c4nc(-c5cccc(C(F)(F)F)c5)no4)c3C)c(C)o2)c1 | 8.75% [at 1.35 µM] (inactive)
3 | O=C(Nc1ccc(-c2nc(-c3ccccc3)co2)cc1)Nc1ccc2c(c1)OCO2 | 19.1% [at 0.16 µM] (inactive)
4 | Cc1ccccc1NC(=O)CN1CCC2(CC1)N=C(c1ccc(Cl)cc1)C(=O)N2 | -13.7% [at 1.35 µM] (inactive)
5 | CCn1nnc2c(NCCSc3c[nH]c4ccccc34)ncnc21 | -13.5% [at 0.68 µM] (inactive)
6 | COc1ccc(-n2ncc3c(NC4CCCCCCCCCCC4)ncnc32)cc1 | 21.4% [at 1.35 µM] (inactive)
7 | O=C(NCCc1c[nH]c2ccccc12)C1CCN(c2ncnc3c2oc2ccccc23)CC1 | 11.9% [at 0.68 µM] (inactive)
8 | COc1ccc(-c2nc(N3CCN(c4ccc(F)cc4)CC3)c3ccccc3n2)cc1 | 13.7% [at 10 µM] (inactive)
9 | Cc1cccc(-c2nc(CSc3nc4c(c(=O)[nH]3)CN(Cc3ccc(Cl)cc3)CC4)c(C)o2)c1 | 23.2% [at 0.16 µM] (inactive)
10 | O=S(=O)(c1ccc(Cl)s1)N1CCC2(CC1)NCCN=C2NC1CCCC1 | 13.4% (inactive)
11 | O=S(=O)(c1cccs1)N1CCC2(CC1)NCCN=C2NCc1ccccc1F | -35.7% (inactive)
12 | COc1ccccc1CNC1=NCCNC12CCN(S(=O)(=O)c1cccs1)CC2 | -16.5% [at 0.68 µM] (inactive)
13 | CCc1ccc(S(=O)(=O)N2CCC3(CC2)NCCN=C3NCc2ccccc2OC)cc1 | 11.2% [at 0.16 µM] (inactive)
14 | COC[C@H]1CN(CC2CC2)C[C@@]12CCN(CCc1ccccc1)C2 | 24% (inactive)
15 | CCCN1CCc2nc(SCc3nc(-c4ccc(OC)cc4OC)oc3C)[nH]c(=O)c2C1 | 66.7% (inactive)
16 | COc1ccc(-c2nc(Nc3ccc(C)c(C)c3)c3ccccc3n2)cc1 | 21.6% [at 0.16 µM] (inactive)
17 | CC1(C)C2CCC1(CS(=O)(=O)O)C(=O)/C2=C\c1ccc(/C=C2/C(=O)C3(CS(=O)(=O)O)CCC2C3(C)C)cc1 | 14.9% (inactive)
18 | CCn1c(C2CCCN(C(=O)CCN3CCCCCC3=O)C2)nn(C)c1=O (stereo not drawn) | 20.9% (inactive)
19 | CN1C(=O)CCc2cc(NC(=O)c3ccnn3C)ccc21 | 26.8% (inactive)
20 | Cc1cc2cc(CNc3ncnc4c3nnn4C)ccc2[nH]1 | 9.49% [at 10 µM] (inactive)
21 | COc1ccc(C)cc1NC(=O)Nc1ccc(-c2nc(-c3cccc(Br)c3)co2)cc1 | -11.7% [at 0.35 µM] (inactive)
22 | CC1CCCCN1CCNS(=O)(=O)c1cc(-c2nc(C(C)(C)C)cs2)cs1 (stereo not drawn) | -20.5% (inactive)
23 | COc1ccc(-c2nc(N3CCC(Cc4ccccc4)CC3)c3ccccc3n2)cc1 | 16.4% (inactive)
24 | Cc1ccc(-c2coc(-c3ccc(NC(=O)Cc4cccs4)cc3)n2)cc1 | -53.8% [at 0.68 µM] (inactive)

Row | Compound | max activity
25 | COc1cccc(CNC2=NCCNC23CCN(S(=O)(=O)c2ccc(C(C)C)cc2)CC3)c1 | -13.5% [at 0.35 µM] (inactive)
26 | Cc1nc(CCNC(=O)[C@H]2CCCN2S(=O)(=O)c2ccc(C(C)(C)C)cc2)cs1 | 7.93% [at 5 µM] (inactive)
27 | CCCCC(=O)N1CCC(C(=O)NCCc2csc(-c3ccccc3)n2)CC1 | 6.78% [at 2.6 µM] (inactive)
28 | CCc1nc(OCC(=O)Nc2ccc3c(c2)OCO3)c2ccccc2n1 | 23.2% [at 10 µM] (inactive)
29 | CCOC(=O)C1CCCN(S(=O)(=O)c2cc(-c3nc(C)c(C)s3)sc2C)C1 (stereo not drawn) | 14.9% [at 0.16 µM] (inactive)
30 | COc1ccc2c(c1)NC1(CCN(C(=O)c3ccc(C(C)(C)C)cc3)CC1)c1cccn1-2 | -6.3% [at 0.35 µM] (inactive)
31 | CN1C(=O)CCc2cc(NC(=O)C3CCCO3)ccc21 (stereo not drawn) | 17.1% (inactive)
32 | COc1cccc(-c2nc(CN(c3ccc(C)cc3)S(=O)(=O)c3cccs3)c(C)o2)c1OC | 2.85% (inactive)
33 | COc1ccc(N(Cc2nc(-c3ccccc3)oc2C)S(=O)(=O)c2cccs2)cc1 | 14.6% (inactive)
34 | CCOc1ccc(N(Cc2nc(-c3ccccc3OCC)oc2C)S(=O)(=O)c2cccs2)cc1 | 8.57% [at 10 µM] (inactive)
35 | COc1ccccc1-c1nc(Cn2nnc(-c3nc(-c4ccc(SC)cc4)no3)c2C)c(C)o1 | 10.9% [at 0.16 µM] (inactive)
36 | CCOc1ccc(NC(=O)Nc2ccc(-c3nc(-c4cc(C)ccc4C)co3)cc2)cc1 | -9.48% [at 1.35 µM] (inactive)
37 | CCN1Cc2c(C(=O)Nc3ccc(C)cc3)ncn2-c2ccccc2S1(=O)=O | 5.65% (inactive)
38 | CC(C)n1c(C(=O)Nc2cccc(F)c2)nc2c1CCN(Cc1ccccc1)C2 | 12.5% (inactive)
39 | CN1[C@H](CO)[C@@H]2c3ccccc3N(C(=O)C3CCCCC3)C[C@@H]21 | 65.5% (inactive)
40 | COc1ccc(CC(=O)N2CCC3(CC2)Nc2ccc(C)c(C)c2-n2cccc23)cc1OC | 11.1% [at 0.68 µM] (inactive)
41 | Cc1ccc(C)c(-c2coc(-c3ccc(NC(=O)Nc4ccccc4)cc3)n2)c1 | 17.8% [at 0.16 µM] (inactive)
42 | CCOCC1CC2(CCN(C(=O)COc3ccc(C)cc3)CC2)CO1 (stereo not drawn) | 14.2% (inactive)
43 | O=C(CC1N=C2c3ccccc3N=C(SCc3cc(=O)n4cc(Cl)ccc4n3)N2C1=O)NC1CCCCC1 (stereo not drawn) | 36.6% [at 10 µM] (inactive)
44 | FC(F)(F)c1cccc(N2CCN(c3nc(-c4ccc(Cl)cc4)nc4ccccc34)CC2)c1 | -11.2% [at 0.16 µM] (inactive)
45 | Cc1ccc(Cl)cc1NC(=O)N1CCN(Cc2nc(-c3cccc(Cl)c3)oc2C)CC1 | 11.1% [at 10 µM] (inactive)
46 | Cc1cccc(NC(=O)N2CCN(Cc3nc(-c4cccc(Cl)c4)oc3C)CC2)c1 | 12.6% (inactive)
47 | Cc1oc(-c2cccc(Cl)c2)nc1CN1CCN(C(=O)Nc2cccc(Cl)c2)CC1 | 10.8% [at 0.35 µM] (inactive)
48 | CCc1ccccc1NC(=O)N1CCN(Cc2nc(-c3cccc(Cl)c3)oc2C)CC1 | 17.6% [at 10 µM] (inactive)
